# High-throughput results as filed in PubChem BioAssay.
# HepG2 viability – kills HepG2 cells in TGF-b inhibitor counter-screen; 410,000 compounds, 0.76% hits; HepG2 CAGA-GFP viability, ATP luminescence, 18 h; Potency, µM (doses to about 46.1 µM), actives largely listed as cytotoxic
#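 CellTiter-Glo luminescence gave cytotoxicity after 18 hours at 37 degrees C. The cells were HepG2 CAGA-GFP in 1% FBS DMEM, stimulated with 500 pg/mL TGF-beta after compound addition. %Activity was normalised to no-cell wells (complete cell-killing) and DMSO (no toxicity), and curves were fitted and classified.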
# IL1B secr inh – inhibitors of inflammasome signaling (IL-1 beta secretion) | 360,000 compounds, 4.7% hits | activity change, % at 57.5 µM | AID 743279 | THP-1 LPS/ATP IL-1B secretion, AlphaLISA, 16 h; stronger effect = lower value; in the data active means activity change below about -50%; inconclusive means mostly about -30% to -49%
#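 THP-1 cells pretreated 1 hr with compounds (up to 57.5 uM final), then stimulated with LPS (250 ng/mL final) plus ATP (1.25 mM final); secreted IL-1B measured by AlphaLISA after 16 hr, decreased signal indicating inhibition.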
# TDP1 cell noCPT – qHTS for Inhibitors of human tyrosyl-DNA phosphodiesterase 1 (TDP1): qHTS in cells in absence of CPT; DT40 Tdp1-/- hTDP1 cells, no CPT, ATP luminescence, 48 h; Potency, µM (highest dose often 46.2 µM), actives largely listed as inhibitors; 420,000 compounds, 15% hits; further: nearly all actives have a fitted effect of over 55% in size
#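 Compound effects on proliferation are scored in DT40 Tdp1-/-;hTDP1 cells in the absence of CPT. ATP levels (CellTiter-Glo luminescence) are recorded after a ≥48 hr, 37 °C incubation.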
# TDP1 block – inhibitors of human tyrosyl-DNA phosphodiesterase TDP1; Q9NUW8; recombinant TDP1, AlphaScreen DNA substrate cleavage; Potency, µM (titrated, usually from 130 µM), usual class: inhibitors; 350,000 compounds, 0.28% hits; further: nearly all actives have a fitted effect of over 40% in size
# Target sequence (Q9NUW8 whole entry, looked up): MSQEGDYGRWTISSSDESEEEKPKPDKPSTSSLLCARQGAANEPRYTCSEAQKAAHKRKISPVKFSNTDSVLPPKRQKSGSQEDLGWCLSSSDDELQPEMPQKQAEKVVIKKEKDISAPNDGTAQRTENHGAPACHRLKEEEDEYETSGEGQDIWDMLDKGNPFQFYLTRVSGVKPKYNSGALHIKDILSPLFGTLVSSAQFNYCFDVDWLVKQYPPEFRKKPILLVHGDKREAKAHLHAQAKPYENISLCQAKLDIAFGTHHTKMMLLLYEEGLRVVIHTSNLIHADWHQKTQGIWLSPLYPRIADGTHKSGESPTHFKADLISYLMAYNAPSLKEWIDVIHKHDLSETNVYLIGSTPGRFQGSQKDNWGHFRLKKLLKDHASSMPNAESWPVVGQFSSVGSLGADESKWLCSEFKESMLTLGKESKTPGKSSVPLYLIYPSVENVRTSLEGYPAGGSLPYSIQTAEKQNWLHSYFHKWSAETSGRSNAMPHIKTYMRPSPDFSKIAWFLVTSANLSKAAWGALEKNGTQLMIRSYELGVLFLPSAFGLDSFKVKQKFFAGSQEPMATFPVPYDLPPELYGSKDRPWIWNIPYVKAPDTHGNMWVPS
#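 E. coli-derived human Tdp1, 1 nM final. Cpd preinc 15 min RT; substrate 15 nM final, 5 min RT; AS bead mix 10 ug/ml final, 10 min RT. Signal loss = tyrosine-FITC cleavage. No-enzyme wells = max signal.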
# TGFb inhibitor – blocks TGF-b signaling; Potency, µM (series often up to 46.1 µM), usual class: inhibitors; HepG2 CAGA-GFP TGF-b/SMAD3 reporter, GFP fluorescence, 18 h; TGF-beta stimulated, 500 pg/mL final; AID 588855; 410,000 compounds, 1.2% hits; further: nearly all actives have a fitted effect of over 65% in size
#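 First, reporter cells (HEPG2 CAGA-GFP) rested 2 h at 37 degrees C. Next, compounds were pinned in and TGF-beta added to 500 pg/mL final. After 18 h, GFP was imaged per cell and summed per well.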
# DT40 TDP1 CPT – DT40-hTDP1 cell growth loss with CPT. chicken DT40 Tdp1-/-;hTDP1 cells + 20 nM CPT, ATP luminescence, 48 h. Potency, µM (doses to about 46.2 µM), actives largely listed as inhibitors. 420,000 compounds, 12% hits. AID 686979; further: nearly all actives have a fitted effect of over 55% in size
#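 Chicken DT40 Tdp1-/- cells complemented with human TDP1, 400 cells/well, exposed to compounds plus 20 nM camptothecin for at least 48 h at 37 C; viability read as ATP content by CellTiter-Glo luminescence.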
# Hits are given with their value; n = inactive; u = inconclusive; x = no result given; [ ] = remark or other dose. Rows were chosen to be rich in hits. Some 18% of all compounds tested hit in one or more screens of this group. Unless noted, the call rests on the fitted dose curve; in most records, active means well fitted curve in the direction sought with a large enough effect; inconclusive means small, poorly fitted or top-dose-only effect, or another doubt; inactive means no such curve, though single readings can be large; an effect the other way counts as inactive or inconclusive.
SMILES,HepG2 viability,IL1B secr inh,TDP1 cell noCPT,TDP1 block,TGFb inhibitor,DT40 TDP1 CPT
O=C1CC(Sc2nnnn2-c2ccccc2)C(=O)N1c1cccc(Cl)c1 (configuration not stated),n,n,3.7µM,n,u,1.3µM
Cc1ccc(C2=NOC(=O)/C2=C\c2ccc(C)o2)cc1,n,n,23µM,n,n,13µM
O=[N+]([O-])c1ccccc1S(=O)(=O)Oc1ccccc1/C=N/n1cnnc1,n,n,16µM,n,n,u
COc1ccc(C2(C)NC(=O)N(CC(=O)Nc3ccc4ccccc4c3)C2=O)cc1OC (configuration not stated),n,-55,u,n,n,n
COc1cc2cc(CNc3ccccc3)c(=O)n(CC(=O)Nc3cccc(Cl)c3C)c2cc1OC,n,x,x,n,n,x
CC(=O)N1c2ccc(S(=O)(=O)NCC3CCC(C(=O)N(C)Cc4ccccc4)CC3)cc2CC1C (configuration not stated),n,n,u,n,n,u
Cc1ccc(N(C(=O)Cn2nnc3ccccc32)C(C(=O)NC2CCCCC2)c2cn(C)nc2C)cc1 (configuration not stated),n,n,n,n,n,u
CCc1ccc(/C=C2/SC(N3CCOCC3)=NC2=O)cc1,n,-50,u,x,n,n
CCCN(CCC)C(=O)c1cc2c(=O)[nH]c3ccc(C)cc3c2s1,n,u,16µM,n,n,u
COc1ccc(C2NS(=O)(=O)OCC2C)cc1 (configuration not stated),n,n,n,x,n,n
CCc1ccc2c(c1)C(=O)c1ccccc1C2=O,n,n,n,n,n,n
CCc1ccc(N2CC(C(=O)N3CCN(c4ccccn4)CC3)CC2=O)cc1 (configuration not stated),n,n,u,n,n,u
CC(C)(C)NC(=O)C(c1ccc(O)cc1)N(C(=O)Cn1nnc(-c2ccc(F)cc2)n1)c1ccccc1F (configuration not stated),n,u,16µM,n,n,u
CN(Cc1ccccc1)C(=S)NC(=O)c1ccc(-c2ccccc2)cc1,n,n,4.6µM,n,n,4.6µM
Cc1ccnc(SCC(=O)Nc2sc3c(c2C#N)CCCC3)n1,n,u,2.91µM,n,n,3.26µM
CCCC(=O)N(C)c1ccc(/C=C2\C=Cc3ccccc32)cc1,n,x,2.2µM,x,n,3.2µM
Cc1cc(S(=O)(=O)Nc2cc3c(cc2NCc2ccccc2)n(C)c(=O)n3C)ccc1F,n,x,12µM,n[12.3 µM],n,7.3µM
COc1cc(-c2nc(-c3ccccn3)no2)cc(OC)c1OC,n,u,u,n,n,u
COc1ccccc1-c1sc2cc3c(cc2c1C#CC1(O)CCCCC1)OCO3,n,n,u,n,u,u
CCOc1ccc(-c2nc(SCC(=O)Nc3ccc4c(c3)OCO4)c(-c3ccc(F)cc3)[nH]2)cc1,n,x,u,n,n,n
CCOc1cccc(C(=O)NC(=S)Nc2ccc3c(c2)OCCO3)c1,n,-53.6,u,n,n,n
CC(C)N(Cc1ccccc1)S(=O)(=O)c1ccc(-c2cc(C(F)(F)F)on2)s1,n,x,u,n,n,u
CNC(=O)c1ccc(CN(C)C(=O)/C=C/c2ccc(S(=O)(=O)N3CCCCCC3)cc2)cc1,7.08µM,n,23.1µM,x,n,23.1µM
CCOC(=O)c1c(C)[nH]c(C)c1S(=O)(=O)N1CCC(C(=O)N2CCN(c3cc(C)ccc3C)CC2)CC1,n,x,23µM,n,u,23µM
CCOc1ccccc1CN1CCN(Cc2cc(=O)c3ccccc3[nH]2)CC1CCO (configuration not stated),n,n,u,x,n,u
SMILES,HepG2 viability,IL1B secr inh,TDP1 cell noCPT,TDP1 block,TGFb inhibitor,DT40 TDP1 CPT
CC(=O)N1CCc2cc(CNS(=O)(=O)c3cccs3)ccc21,n,x,n,n,n,n
COC(=O)C1=CN(c2cccc(Cl)c2)C=C(C(=O)OC)C1c1cccc(OC)c1,n,u,u,n,n,u
Cc1ccc(NC(=O)c2cnc(SCC(=O)N3CCCc4ccccc43)n(C)c2=O)cc1C,n,x,n,n,n,n
COc1cccc(CSc2nc3cc(OC)c(OC)cc3c3nc(CCn4nc(C)cc4C)nn23)c1,n,x,n,n,n,n
C=C1C=C(C(F)F)n2ncc(C(=O)NCc3ccccc3)c2N1,n,x,u,x,n,u
CCN(CC)S(=O)(=O)c1cccc(-c2nnc(SCCOc3ccc(Cl)cc3)o2)c1,n,n,u,n,n,23.1µM
Cc1cc(C)cc(CN2CCOc3ccc(CN4CCC(O)(c5cccnc5)CC4)cc3C2)c1,x,x,u,x,x,n[9.04 µM]
CSc1nsc(SC)c1C(=O)N1CCN(S(=O)(=O)c2ccc(C)cc2)C1C (configuration not stated),n,n,23.1µM,n,n,u
CN1N=C(C(=O)N2CCCC(N3CCN(c4ccc(F)cc4)CC3)C2)CCC1=O (configuration not stated),n,n,n,n,n,n
COCCNCCOCCOc1ccc(Cl)c(C)c1,n,n,u,x,n,u
COc1cccc(C2c3c(oc4ccccc4c3=O)C(=O)N2CCCN2CCOCC2)c1OC (configuration not stated),n,n,n,x,n,n
O=C(N/N=C/c1ccc([N+](=O)[O-])o1)C(O)c1ccccc1 (configuration not stated),n,n,6.5µM,x,u,8.2µM
Cc1c([N+](=O)[O-])cnc2ccccc12,n,x,u,x,n,n
CC1=C(C(=O)Nc2ccccc2)C(c2ccc(O)cc2)n2nc(SCc3ccccc3)nc2N1 (configuration not stated),n,x,n,n,n,n
CN(C)c1ncc2nc(-c3ccccc3)c(=O)n(Cc3ccc(F)cc3)c2n1,x,x,n,x,x,n
CCC1CCc2sc(C(=O)N(C)CC(=O)Nc3cccc(OC)c3)cc2C1 (configuration not stated),n,n,u,n,n,u
CCC1(c2ccccc2)NC(=O)N(CC(=O)NC2(C#N)CCCCC2)C1=O (configuration not stated),n,n,n,x,n,n
CCOc1ccc(CC(=O)N2N=C(C)CC2(O)C(F)(F)F)cc1 (configuration not stated),n,n,5.8µM,n,n,18µM
